# Measurements taken from PubChem BioAssay (NCI).
# This is part of a sample that, as a whole, favours compounds with a hit. Of some 83,000 tested, about 20% had one in any assay.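 96-well plates, one dose, 48 hours. Percent growth reported; active if below 10.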 Active and inactive are the calls of the source.
# Test system: DU-145 prostate
# Test: NCI-60 one-dose screen, 48 h (100 = growth as untreated, 0 = no growth, -100 = all killed)
# Conditions: 10 µM unless noted
row,SMILES,growth
1,C/C(=N\N=C1/C(=O)Nc2ccc(Cl)cc21)c1ccc2c(c1)Nc1ccccc1S2,-56.3% (active)
2,CCCSc1nc(NCCc2c[nH]c3ccccc23)c(C#N)c(-c2ccc(F)cc2)n1,63.7% (inactive)
3,COc1cc(C2CC(c3cc(OC)c(OC)c(OC)c3)=NN2C(C)=O)ccc1OCc1ccccc1 (centres undefined),40.4% (inactive)
4,Cc1cc2c(cc1Cl)C(=O)/C(=C/c1ccccc1)O2,-94.3% (active)
5,COc1ccc2[nH]cc(-c3nc(N)nnc3-c3cn(C)c4ncccc34)c2c1,83.9% (inactive)
6,Cc1ccc(C(=O)CSc2nc3ccc(F)cc3c(=O)n2-c2ccc(Cl)cc2)cc1,50.4% (inactive)
7,CCCCSc1nc(NCCc2c[nH]c3ccccc23)c(C#N)c(-c2ccccc2)n1,54% (inactive)
8,Cn1cc(-c2nc(N)nnc2-c2c[nH]c3ccc(Br)cc23)c2cccnc21,59.7% (inactive)
9,CN(C)CCOc1ccc(C(=O)C2[C@H](c3ccc(Cl)cc3)[C@@H](c3ccccc3)NC23C(=O)Nc2ccc(Br)cc23)cc1 (some centres undefined),14.3% (inactive)
10,CN1CCN(/C(=N\c2sc(-c3ccccc3)nc2-c2ccccc2)c2ccccc2)CC1,92.3% (inactive)
11,CCCSc1nc(NCCc2c[nH]c3ccccc23)c(C#N)c(-c2ccccc2)n1,75.3% (inactive)
12,CCN(CC)c1ccnc(CNCCSC(c2ccccc2)(c2ccccc2)c2ccc(OC)cc2)c1,-25.3% (active)
13,COc1cc2oc(-c3cccc(C(=O)Nc4cccc([N+](=O)[O-])c4)c3)cc(=O)c2c(OC)c1OC,29.5% (inactive)
14,O=C(COc1ccc(NC(=O)Nc2ccc(Cl)c(Cl)c2)cc1)N=Nc1c(O)[nH]c2ccc([N+](=O)[O-])cc12,64.8% (inactive)
15,COc1cc(-c2nc3cc(Cl)c(Cl)cc3[nH]2)ccc1OCc1nnc(-c2cccs2)o1,34.7% (inactive)
16,CCCCCCCCc1ccc(C(=O)Nc2ccc(C)cc2C(=O)O)cc1C,105% (inactive)
17,CCOP(=O)(OCCCl)c1nc(-c2ccc(C)cc2)oc1NCc1ccccc1 (centres undefined),96% (inactive)

row,SMILES,growth
1,NS(=O)(=O)c1ccc(N=Nc2c(O)n(CC(=O)Nc3ccccc3)c3ccccc23)cc1,21.2% (inactive)
2,CC1(C)CC[C@]2(C(=O)Nc3ccccc3)CC[C@]3(C)C(=CCC4[C@@]5(C)C[C@@H](O)[C@H](O)[C@@](C)(CO)C5CC[C@]43C)C2C1 (some centres undefined),76.8% (inactive)
3,COc1ccccc1C(=O)NN1C(=O)/C(=C/C2=Cc3ccccc3OC2)SC1=S,112% (inactive)
4,COc1ccc(NC(=O)[C@H](CO)NC(=O)OC(C)(C)C)cc1C(=O)Nc1cccc(C2CC(=O)c3c(cc(OC)c(OC)c3OC)O2)c1 (some centres undefined),58.4% (inactive)
5,COc1ccc(C2(SCCNCc3cc(N(C)C)ccn3)c3ccccc3C=Cc3ccccc32)cc1,18.1% (inactive)
6,COc1ccc2[nH]c(O)c(N=NC(=O)COc3ccc(NC(=O)Nc4ccccc4)cc3)c2c1,72.5% (inactive)
7,COc1cc(/C=C/C(=O)c2ccc(C)cc2)ccc1Oc1nc(Nc2ccc(F)cc2)nc(N(C)C)n1,50.1% (inactive)
8,CCN(CC)CCOc1ccc(Nc2ncc3cc(-c4ccc(O)c(C#N)c4)c(=O)n(C)c3n2)cc1,84.6% (inactive)
9,CC(/C=C1\SC(=S)N(CCCC(=O)NC(CC(C)C)C(=O)O)C1=O)=C\c1ccccc1 (centres undefined),98.7% (inactive)
10,COc1cc2c(c(OC)c1OC)C(=O)CC(c1cccc(NC(=O)c3cc(N)ccc3Cl)c1)O2 (centres undefined),47.3% (inactive)
11,CC(=O)OC[C@@]1(C)C2CC[C@]3(C)C(CC=C4C5CC(C)(C)CC[C@]5(C(=O)Nc5cccc(C)c5)CC[C@]43C)[C@@]2(C)C[C@@H](OC(C)=O)[C@@H]1OC(C)=O (some centres undefined),48.3% (inactive)
12,CCCCc1c(Nn2cnnn2)no[n+]1[O-],56.2% (inactive)
13,CC(C)Sc1nc(NCCc2c[nH]c3ccccc23)c(C#N)c(-c2ccc(F)cc2)n1,40.6% (inactive)
14,C=C1CCC2C3(C)COC(c4ccc(F)cc4)OC3CCC2(C)C1CC(O)C1=CCOC1=O (centres undefined),59.3% (inactive)
15,NS(=O)(=O)c1ccc(N=Nc2c(O)n(CC(=O)Nc3ccccc3Cl)c3ccccc23)cc1,28.8% (inactive)
16,Cc1ccccc1[C@H]1C(C(=O)c2ccc(Cl)cc2)C2(N[C@@H]1c1ccccc1)C(=O)Nc1ccc(Cl)cc12 (some centres undefined),5.12% (active)
17,CCCCCCCCc1ccc(S(=O)(=O)Nc2ccc(CC)cc2C(=O)O)cc1,105% (inactive)
